Measured values published in PubChem BioAssay AID1159580 (chemical genetic matrix, 2015).
Several values for one entry are separate records, joined by “and”; a condition that tells them apart may be missing. Equal entries are not always repeated. Hit rate of the full screen: of about 5,500 compounds, about 2,000 (36%) were called active. About 18% were inconclusive and are not listed. Rule as the data show it: active = normalized growth mostly below about 0.91 (no sharp cut-off); inconclusive = no clear call, values can overlap the other calls; inactive = mostly above about 0.92. The list shows a part of the results.

Test: chemical genetic growth profiling, strain panel (AID 1159580);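 also: tested at 20 µM; growth read once vehicle control cultures reached saturation at 30 °C; 1 = growth at the plate median or of vehicle wells; lower values mean less growth of the strain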
Conditions: S. cerevisiae deletion strains, growth OD

Measured: normalized growth

CCOC(=O)CCC(=O)O[C@H]1[C@H](O[C@@H]2[C@@H](C)[C@H](O[C@H]3C[C@@](C)(OC)[C@@H](O)[C@H](C)O3)[C@@H](C)C(=O)O[C@H](CC)[C@@](C)(O)[C@H](O)[C@@H](C)C(=O)[C@H](C)C[C@@]2(C)O)O[C@H](C)C[C@@H]1N(C)C
inactive: locus YAL021C, strain ccr4, hits give low values 1.01 | locus YAL026C, strain drs2, hits give low values 1.02 | locus YAL030W, strain snc1, hits give low values 0.99 | locus YBL061C, strain skt5, hits give low values 0.994 | locus YBR009C, strain hhf1, hits give low values 0.993 | locus YBR021W, strain FUR4, hits give low values 0.997 | locus YBR023C, strain chs3, hits give low values 0.999 | locus YBR171W, strain sec66, hits give low values 1.01 | locus YBR229C, strain ROT2, hits give low values 0.949 | locus YBR231C, strain swc5, hits give low values 0.971 | locus YBR279W, strain paf1, hits give low values 1.01 | locus YCL011C, strain gbp2, hits give low values 1.01 | locus YCL016C, strain dcc1, hits give low values 0.992 | locus YCL029C, strain bik1, hits give low values 0.99 | locus YCL069W, strain vba3, hits give low values 1 | locus YCR088W, strain abp1, hits give low values 1.01 | locus YDL005C, strain med2, hits give low values 0.994 | locus YDL035C, strain GPR1, hits give low values 0.945 | locus YDL040C, strain nat1, hits give low values 0.995 | locus YDL074C, strain BRE1, hits give low values 0.962 | locus YDL101C, strain DUN1, hits give low values 0.977 | locus YDL134C, strain PPH21, hits give low values 0.963 | locus YDL185W, strain tfp1, hits give low values 0.971 | locus YDL192W, strain arf1, hits give low values 0.985 | locus YDR001C, strain nth1, hits give low values 1.01 | locus YDR069C, strain doa4, hits give low values 0.983 | locus YDR101C, strain arx1, hits give low values 0.953 | locus YDR137W, strain rgp1, hits give low values 1.01 | locus YDR150W, strain NUM1, hits give low values 0.988 | locus YDR159W, strain sac3, hits give low values 0.979 | locus YDR162C, strain NBP2, hits give low values 0.955 | locus YDR195W, strain ref2 0.956 | locus YDR297W, strain sur2, hits give low values 1 | locus YDR318W, strain mcm21, hits give low values 0.996 | locus YDR334W, strain swr1, hits give low values 1 | locus YDR335W, strain msn5, hits give low values 0.993 | locus YDR388W, hits give low values 0.984 | locus YDR392W, strain spt3, hits give low values 1.03 | locus YDR502C, strain sam2, hits give low values 0.991 | locus YEL003W, strain gim4, hits give low values 1.01 | locus YEL037C, strain rad23, hits give low values 1.01 | locus YEL061C, strain CIN8 (second series), hits give low values 1.02 | locus YEL061C, strain CIN8, hits give low values 0.989 | locus YER015W, strain faa2, hits give low values 0.986 | locus YER016W, strain bim1, hits give low values 1.01 | locus YER110C, hits give low values 0.99 | locus YER111C, strain swi4, hits give low values 0.996 | locus YER155C, strain BEM2 (second series), hits give low values 0.985 | locus YER155C, strain BEM2, hits give low values 0.999 | locus YER167W, strain BCK2, hits give low values 0.999 | locus YFR010W, strain ubp6, hits give low values 1.03 | locus YGL078C, strain dbp3, hits give low values 0.994 | locus YGL086W, strain mad1, hits give low values 0.972 | locus YGL167C, strain pmr1, hits give low values 1 | locus YGL173C, strain kem1, hits give low values 1 | locus YGL227W, strain vid30, hits give low values 1.01 | locus YGL240W, strain doc1, hits give low values 0.975 | locus YGL248W, strain PDE1, hits give low values 0.986 | locus YGL253W, strain hxk2, hits give low values 1.01 | locus YGR135W, strain pre9, hits give low values 1.05 | locus YGR252W, strain gcn5, hits give low values 1.07 | locus YHR013C, strain ard1, hits give low values 0.997 | locus YHR027C, strain rpn1, hits give low values 1.02 | locus YHR030C, strain SLT2, hits give low values 0.995 and 1.03 | locus YHR079C, strain IRE1 (second series), hits give low values 0.962 | locus YHR079C, strain IRE1, hits give low values 1.04 | locus YHR094C, strain hxt1, hits give low values 0.985 | locus YHR129C, strain ARP1, hits give low values 0.986 | locus YHR142W, strain chs7, hits give low values 1.03 | locus YHR200W, strain rpn10, hits give low values 0.98 | locus YIL066C, strain RNR3, hits give low values 0.974 | locus YIL073C, strain SPO22, hits give low values 1 | locus YIL125W, strain kgd1, hits give low values 0.985 | locus YIR030C, strain dcg1, hits give low values 0.997 | locus YJL092W, strain hpr5, hits give low values 1.01 | locus YJL095W, strain BCK1 (second series), hits give low values 0.99 | locus YJL095W, strain BCK1, hits give low values 0.99 and 1.02 | locus YJL115W, strain asf1, hits give low values 1 | locus YJL129C, strain trk1, hits give low values 1 | locus YJL134W, strain LCB3, hits give low values 0.993 | locus YJL154C, strain vps35, hits give low values 1.01 | locus YJL164C, strain tpk1, hits give low values 0.999 | locus YJL166W, strain qcr8, hits give low values 0.993 | locus YJL168C, strain set2, hits give low values 0.985 | locus YJL187C, strain SWE1 (second series), hits give low values 0.991 | locus YJR043C, strain POL32, hits give low values 0.963 | locus YJR066W, strain TOR1, hits give low values 0.89 | locus YJR075W, strain HOC1, hits give low values 0.983 | locus YKL009W, strain mrt4, hits give low values 0.971 | locus YKL068W, hits give low values 0.987 | locus YKL085W, strain MDH1 (second series), hits give low values 0.995 | locus YKL085W, strain MDH1, hits give low values 0.995 | locus YKL160W, strain elf1, hits give low values 1 | locus YKR001C, strain vps1, hits give low values 0.981 | locus YKR026C, strain gcn3, hits give low values 1.01 | locus YKR091W, strain srl3, hits give low values 1 | locus YLL001W, strain dnm1, hits give low values 1 | locus YLL026W, hits give low values 0.991 | locus YLL041C, strain sdh2, hits give low values 1 | locus YLR027C, strain aat2, hits give low values 0.986 | locus YLR039C, strain RIC1, hits give low values 0.932 | locus YLR058C, strain SHM2, hits give low values 0.975 | locus YLR102C, strain apc9, hits give low values 0.986 | locus YLR113W, strain HOG1, hits give low values 1.11 | locus YLR221C, strain rsa3, hits give low values 1 | locus YLR258W, strain gsy2, hits give low values 0.983 | locus YLR262C, strain YPT6 (second series), hits give low values 1.04 | locus YLR262C, strain YPT6, hits give low values 0.885 | locus YLR268W, strain sec22, hits give low values 0.97 | locus YLR320W, strain mms22, hits give low values 0.996 | locus YLR330W, strain CHS5, hits give low values 0.985 | locus YLR342W, strain FKS1 (second series), hits give low values 0.985 | locus YLR342W, strain FKS1, hits give low values 0.985 | locus YLR357W, strain rsc2, hits give low values 0.982 | locus YLR370C, strain arc18, hits give low values 1.02 | locus YLR371W, strain rom2, hits give low values 0.992 | locus YLR384C, strain iki3, hits give low values 0.981 | locus YLR418C, strain cdc73, hits give low values 1.01 | locus YML016C, strain PPZ1, hits give low values 0.987 | locus YML032C, strain rad52, hits give low values 0.982 | locus YML120C, strain ndi1, hits give low values 0.995 | locus YML124C, strain tub3, hits give low values 0.988 | locus YMR058W, strain fet3, hits give low values 1.01 | locus YMR078C, strain ctf18, hits give low values 0.983 | locus YMR125W, strain sto1, hits give low values 1.01 | locus YMR129W, hits give low values 0.993 | locus YMR205C, strain PFK2, hits give low values 0.99 | locus YMR223W, strain ubp8, hits give low values 1.03 | locus YMR231W, strain pep5, hits give low values 0.998 | locus YMR263W, strain SAP30, hits give low values 0.984 | locus YMR307W, strain GAS1, hits give low values 0.97 | locus YNL067W, strain RPL9B, hits give low values 0.992 | locus YNL071W, strain lat1, hits give low values 0.996 | locus YNL153C, strain GIM3, hits give low values 0.983 | locus YNL183C, strain NPR1, hits give low values 0.981 | locus YNL209W, strain ssb2, hits give low values 0.991 | locus YNL233W, strain BNI4, hits give low values 0.988 | locus YNL248C, strain rpa49, hits give low values 1.04 | locus YNL250W, strain rad50, hits give low values 0.99 | locus YNL271C, strain bni1, hits give low values 0.997 | locus YNL298W, strain CLA4, hits give low values 0.99 | locus YNL307C, strain MCK1, hits give low values 0.989 | locus YNL322C, strain KRE1 (second series), hits give low values 0.988 | locus YNL322C, strain KRE1, hits give low values 0.995 | locus YNR049C, strain mso1, hits give low values 0.988 | locus YNR052C, strain pop2, hits give low values 1 | locus YOL012C, strain htz1 0.719 | locus YOL147C, strain pex11, hits give low values 0.995 | locus YOR001W, strain rrp6, hits give low values 1 | locus YOR061W, strain CKA2, hits give low values 0.966 | locus YOR069W, strain VPS5, hits give low values 0.991 | locus YOR070C, strain gyp1, hits give low values 0.991 | locus YOR080W, strain dia2, hits give low values 0.978 | locus YOR083W, strain WHI5, hits give low values 1.02 | locus YOR106W, strain vam3, hits give low values 0.989 | locus YOR136W, strain idh2, hits give low values 0.982 | locus YOR144C, strain elg1, hits give low values 0.987 | locus YOR184W, strain ser1, hits give low values 0.98 | locus YOR231W, strain MKK1, hits give low values 1.07 | locus YOR265W, strain rbl2, hits give low values 0.984 | locus YOR270C, strain vph1, hits give low values 1.03 | locus YOR290C, strain snf2, hits give low values 1.03 | locus YOR316C, strain cot1, hits give low values 0.975 | locus YPL051W, strain arl3, hits give low values 0.988 | locus YPL078C, strain atp4, hits give low values 0.991 | locus YPL106C, strain sse1, hits give low values 0.986 | locus YPL240C, strain hsp82, hits give low values 1.01 | locus YPL241C, strain CIN2, hits give low values 0.979 | locus YPL256C, strain CLN2, hits give low values 1.05 | locus YPR119W, strain clb2, hits give low values 0.988 | locus YPR141C, strain kar3, hits give low values 0.987 | locus YPR163C, strain tif3, hits give low values 0.989 | locus YPR167C, strain met16, hits give low values 0.991 | strain wtn01, hits give low values 0.99
